Measured values reported in PubChem BioAssay (NCI).
This is part of a sample that, as a whole, favours compounds with a hit. Of some 79,000 tested, about 15% had one in any assay. The source made the active and inactive calls. Cut-off read from the data, not from the text of the source: active = growth inhibition above about 70%; inactive = the rest.

Legend:
[1] = NCI Yeast Anticancer Drug Screen. Data for the rad52 strain (AID 147);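 note: 0% = growth of vehicle-treated control cultures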; conditions: S. cerevisiae rad52 mutant growth inhibition, hits give high values
Procedure, shortened: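 Yeast strain carrying a DNA damage repair alteration was exposed to test compounds. Growth inhibition was measured relative to vehicle-treated controls.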

[2] = NCI Yeast Anticancer Drug Screen. Data for the wt1 strain (AID 149);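 note: 0% = growth of vehicle-treated wt1 cultures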; conditions: S. cerevisiae wt1 strain (SPY 50644) growth inhibition, hits give high values
Procedure, shortened: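 Vehicle-normalised growth inhibition; strain wt1; compound exposure.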

[3] = NCI Yeast Anticancer Drug Screen. Data for the rad50EPP+ strain (AID 151);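 note: 0% = growth of vehicle-treated control cultures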; conditions: S. cerevisiae rad50 mutant strain, hits give high values
Procedure, shortened: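 Yeast strain carrying rad50 alteration (rad50EPP+) exposed to compounds; growth inhibition measured relative to vehicle-treated controls.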

[4] = NCI Yeast Anticancer Drug Screen. Data for the mgt1 strain (AID 153); conditions: S. cerevisiae mgt1 mutant growth inhibition, hits give high values
Procedure, shortened: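 Yeast mgt1 strain (DNA repair/cell-cycle alteration panel) exposed to compounds; growth inhibition measured relative to vehicle-treated controls.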

[5] = NCI Yeast Anticancer Drug Screen. Data for the rad50 strain (AID 155);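 note: 0% = growth of vehicle-only cultures of the same strain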; conditions: S. cerevisiae rad50 strain growth inhibition, hits give high values
Procedure, shortened: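 A DNA repair-deficient yeast mutant serves as the test organism; compound-induced growth inhibition is calculated against vehicle-treated cells.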

[6] = NCI Yeast Anticancer Drug Screen. Data for the mec2-1 strain (AID 157); conditions: S. cerevisiae mec2-1 strain, hits give high values
Procedure, shortened: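 mec2-1 yeast strain, carrying an alteration in DNA damage repair or cell cycle control, was exposed to compounds; growth inhibition was measured relative to vehicle-treated controls.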

[7] = NCI Yeast Anticancer Drug Screen. Data for the rad14 strain (AID 159);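 note: 0% = growth of vehicle-treated control cultures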; conditions: S. cerevisiae rad14 strain growth inhibition, hits give high values
Procedure, shortened: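 Vehicle-treated cultures served as the baseline for growth inhibition of a DNA repair-mutant yeast strain exposed to each compound.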

[8] = NCI Yeast Anticancer Drug Screen. Data for the sgs1 mgt1 strain (AID 161);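 note: 0% = growth of cultures given vehicle only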; conditions: S. cerevisiae sgs1 mgt1 strain, hits give high values
Procedure, shortened: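 Growth of a repair-deficient yeast mutant was monitored after compound treatment and expressed as inhibition relative to vehicle-treated cultures.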

[9] = NCI Yeast Anticancer Drug Screen. Data for the CLN2oe strain (AID 163);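 note: 0% = growth of vehicle-only control cultures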; conditions: S. cerevisiae CLN2oe strain, hits give high values
Procedure, shortened: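 Yeast cells carrying a defined cell-cycle control alteration were exposed to test compounds. Growth inhibition was scored against vehicle-treated control cultures.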

[10] = NCI Yeast Anticancer Drug Screen. Data for the cln2 rad14 strain (AID 165);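 note: 0% = growth equal to vehicle treated cultures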; conditions: S. cerevisiae cln2 rad14 strain, hits give high values
Procedure, shortened: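 Yeast carrying cln2 and rad14 alterations (cell cycle control and DNA damage repair) were exposed to compounds. Growth inhibition was measured against vehicle-treated controls.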

[11] = NCI Yeast Anticancer Drug Screen. Data for the bub3 strain (AID 167); conditions: S. cerevisiae bub3 mutant strain, hits give high values
Procedure, shortened: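 Inhibition values come from growth of compound-treated mutant yeast normalised to vehicle-treated controls.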

[12] = NCI Yeast Anticancer Drug Screen. Data for the wt2 strain (AID 169);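 note: 0% = growth of vehicle-treated yeast cultures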; conditions: S. cerevisiae wt2 strain growth inhibition, hits give high values
Procedure, shortened: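 Yeast cells were exposed to test compounds, and growth inhibition was measured relative to vehicle-treated controls.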

[13] = NCI Yeast Anticancer Drug Screen. Data for the mlh1 strain (AID 171);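 note: 0% = growth of vehicle-treated control cultures of the same strain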; conditions: S. cerevisiae mlh1 strain growth inhibition, hits give high values
Procedure, shortened: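 Yeast carrying a defined genetic alteration in DNA damage repair or cell cycle control were exposed to test compounds. Growth inhibition was measured relative to vehicle-treated controls.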

[14] = NCI Yeast Anticancer Drug Screen. Data for the mlh1 rad18 strain (AID 175); conditions: S. cerevisiae mlh1 rad18 strain growth inhibition, hits give high values
Procedure, shortened: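 Growth inhibition of the yeast strain was measured after compound exposure and expressed relative to vehicle-treated controls. The strain carries defined defects in DNA damage repair.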

[15] = NCI Yeast Anticancer Drug Screen. Data for the rad18 strain (AID 177); conditions: S. cerevisiae rad18 mutant growth inhibition, hits give high values
Procedure, shortened: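 Yeast carrying a defined DNA damage repair alteration were exposed to compounds. Growth inhibition was expressed relative to vehicle-treated controls.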

[16] = NCI Yeast Anticancer Drug Screen. Data for the sgs1 strain (AID 173);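 note: 0% = growth of vehicle-only control cultures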; conditions: S. cerevisiae sgs1 mutant, hits give high values
Procedure, shortened: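 Yeast mutant strains carrying defined defects in DNA damage repair or cell cycle control were exposed to test compounds. Growth inhibition was scored against vehicle-treated controls.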

[17] = at 5.0 µM (retest, dose inferred, filed as 0.5)
[18] = at 50.0 µM (retest, dose inferred, filed as 5.0)

Measured: growth inhibition

O=C(O)c1ccccc1/C=N/N=C1c2ccccc2-c2ccccc21
inactive: [1]; at 1.2 µM -3% | [1]; at 3.7 µM -1% | [1]; at 11.0 µM -1% | [1]; at 33.0 µM 0% | [1]; at 100.0 µM 2% | [2]; at 1.2 µM -1% | [2]; at 3.7 µM 0% | [2]; at 11.0 µM 1% | [2]; at 33.0 µM 0% | [2]; at 100.0 µM 7% | [3]; at 1.2 µM -4% | [3]; at 3.7 µM 3% | [3]; at 11.0 µM -2% | [3]; at 33.0 µM 9% | [3]; at 100.0 µM 15% | [4]; at 1.2 µM -1% | [4]; at 3.7 µM 0% | [4]; at 11.0 µM 0% | [4]; at 33.0 µM -1% | [4]; at 100.0 µM 3% | [5]; at 1.2 µM 0% | [5]; at 3.7 µM -6% | [5]; [17] 10% | [5]; at 11.0 µM 7% | [5]; at 33.0 µM 0% | [5]; [18] 45% | [5]; at 50.0 µM 50.8% | [5]; at 100.0 µM 13% | [6]; at 1.2 µM -2% | [6]; at 3.7 µM -1% | [6]; [17] 2% | [6]; at 11.0 µM -2% | [6]; at 33.0 µM 0% | [6]; [18] 15% | [6]; at 50.0 µM 61.4% | [6]; at 100.0 µM 11% | [7]; at 1.2 µM 0% | [7]; at 3.7 µM -1% | [7]; at 11.0 µM 0% | [7]; at 33.0 µM -10% | [7]; at 100.0 µM 8% | [8]; [17] -7% | [8]; [18] 60% | [8]; at 50.0 µM 50% | [9]; at 1.2 µM -4% | [9]; at 3.7 µM 0% | [9]; at 11.0 µM 0% | [9]; at 33.0 µM -5% | [9]; at 100.0 µM 1% | [10]; [17] -23% | [10]; at 50.0 µM 45.7% | [11]; at 1.2 µM -3% | [11]; at 3.7 µM -1% | [11]; [17] -9% | [11]; at 11.0 µM 9% | [11]; at 33.0 µM 7% | [11]; [18] -3% | [11]; at 50.0 µM 48.5% | [11]; at 100.0 µM 4% | [12]; at 1.2 µM -1% | [12]; at 3.7 µM 0% | [12]; at 11.0 µM -1% | [12]; at 33.0 µM 0% | [12]; at 100.0 µM 5% | [13]; at 1.2 µM 1% | [13]; at 3.7 µM 2% | [13]; at 11.0 µM 1% | [13]; at 33.0 µM -9% | [13]; at 100.0 µM 8% | [14]; [17] -1% | [14]; [18] 39% | [14]; at 50.0 µM 68.5% | [15]; at 1.2 µM -3% | [15]; at 3.7 µM -1% | [15]; at 11.0 µM 2% | [15]; at 33.0 µM -4% | [15]; at 100.0 µM 6%
active: [10]; [18] 79%

O=C(O)c1cc2ccc(Cl)cc2c(O)c1C1=CCCCC1
active: [1]; at 100.0 µM 78% | [2]; at 100.0 µM 73% | [4]; at 100.0 µM 84% | [5]; at 50.0 µM 74.3% | [5]; at 100.0 µM 76% | [7]; at 100.0 µM 75% | [8]; [18] 76% | [8]; at 50.0 µM 79.8% | [9]; at 100.0 µM 71% | [11]; at 100.0 µM 78% | [12]; at 100.0 µM 87% | [16]; at 100.0 µM 88% | [14]; [18] 74% | [15]; at 100.0 µM 81%
inactive: [1]; at 1.2 µM 6% | [1]; at 3.7 µM 8% | [1]; at 11.0 µM 26% | [1]; at 33.0 µM 46% | [2]; at 1.2 µM -10% | [2]; at 3.7 µM 2% | [2]; at 11.0 µM 6% | [2]; at 33.0 µM 28% | [3]; at 1.2 µM 8% | [3]; at 3.7 µM 8% | [3]; at 11.0 µM 13% | [3]; at 33.0 µM 13% | [3]; at 100.0 µM 33% | [4]; at 1.2 µM 7% | [4]; at 3.7 µM -15% | [4]; at 11.0 µM 1% | [4]; at 33.0 µM 42% | [5]; at 1.2 µM -7% | [5]; at 3.7 µM -5% | [5]; [17] 33% | [5]; at 11.0 µM 11% | [5]; at 33.0 µM 36% | [5]; [18] 58% | [6]; at 1.2 µM 22% | [6]; at 3.7 µM 18% | [6]; [17] -1% | [6]; at 11.0 µM 22% | [6]; at 33.0 µM 40% | [6]; [18] 58% | [6]; at 50.0 µM 69.1% | [6]; at 100.0 µM 69% | [7]; at 1.2 µM -6% | [7]; at 3.7 µM -10% | [7]; at 11.0 µM 9% | [7]; at 33.0 µM 30% | [8]; [17] 0% | [9]; at 1.2 µM 17% | [9]; at 3.7 µM -2% | [9]; at 11.0 µM 4% | [9]; at 33.0 µM 40% | [10]; [17] 12% | [10]; [18] 63% | [10]; at 50.0 µM 56.9% | [11]; at 1.2 µM 14% | [11]; at 3.7 µM -8% | [11]; [17] 26% | [11]; at 11.0 µM -5% | [11]; at 33.0 µM 32% | [11]; [18] 64% | [11]; at 50.0 µM 60.4% | [12]; at 1.2 µM 5% | [12]; at 3.7 µM 5% | [12]; at 11.0 µM 23% | [12]; at 33.0 µM 52% | [16]; at 1.2 µM 23% | [16]; at 3.7 µM 23% | [16]; at 11.0 µM 39% | [16]; at 33.0 µM 65% | [14]; [17] -7% | [14]; at 50.0 µM 62.4% | [15]; at 1.2 µM 22% | [15]; at 3.7 µM 21% | [15]; at 11.0 µM 25% | [15]; at 33.0 µM 52%

CN(C)c1nc(=Nc2cccc(Cl)c2)ss1
active: [1]; at 11.0 µM 89% | [1]; at 33.0 µM 99% | [1]; at 100.0 µM 99% | [2]; at 33.0 µM 99% | [2]; at 100.0 µM 99% | [3]; at 11.0 µM 92% | [3]; at 33.0 µM 99% | [3]; at 100.0 µM 99% | [4]; at 11.0 µM 98% | [4]; at 33.0 µM 99% | [4]; at 100.0 µM 99% | [5]; [17] 75% | [5]; at 11.0 µM 89% | [5]; at 33.0 µM 99% | [5]; [18] 99% | [5]; at 50.0 µM 99.5% | [5]; at 100.0 µM 99% | [6]; at 11.0 µM 96% | [6]; at 33.0 µM 100% | [6]; [18] 99% | [6]; at 50.0 µM 99.7% | [6]; at 100.0 µM 100% | [7]; at 11.0 µM 97% | [7]; at 33.0 µM 99% | [7]; at 100.0 µM 99% | [8]; [17] 90% | [8]; [18] 99% | [8]; at 50.0 µM 99.7% | [9]; at 11.0 µM 71% | [9]; at 33.0 µM 99% | [9]; at 100.0 µM 99% | [10]; [18] 99% | [10]; at 50.0 µM 99.4% | [11]; at 11.0 µM 98% | [11]; at 33.0 µM 99% | [11]; [18] 98% | [11]; at 50.0 µM 98.3% | [11]; at 100.0 µM 99%
inactive: [1]; at 1.2 µM 7% | [1]; at 3.7 µM 34% | [2]; at 1.2 µM 7% | [2]; at 3.7 µM 20% | [2]; at 11.0 µM 63% | [3]; at 1.2 µM 9% | [3]; at 3.7 µM 42% | [4]; at 1.2 µM 9% | [4]; at 3.7 µM 47% | [5]; at 1.2 µM 5% | [5]; at 3.7 µM 32% | [6]; at 1.2 µM 11% | [6]; at 3.7 µM 28% | [6]; [17] 56% | [7]; at 1.2 µM 6% | [7]; at 3.7 µM 30% | [9]; at 1.2 µM -5% | [9]; at 3.7 µM 11% | [10]; [17] 17% | [11]; at 1.2 µM 1% | [11]; at 3.7 µM 28% | [11]; [17] 69%
